# Assay results published in PubChem BioAssay AID1159580 (chemical genetic matrix, 2015).
# Out of some 5,500 compounds screened, about 2,000 (36%) were called active. About 18% were inconclusive and are not listed. The list shows a part of the results. Values without a mark were called inactive. No stated cut-off is given here; in the data, active means normalized growth mostly below about 0.91 (no sharp cut-off); inconclusive means no clear call, values can overlap the other calls; inactive means mostly above about 0.92.
# Test: chemical genetic growth profiling, strain panel (AID 1159580);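 further: tested at 20 µM; growth read once vehicle control cultures reached saturation at 30 °C; 1 = growth at the plate median or of vehicle wells; lower values mean less growth of the strain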
# Conditions: S. cerevisiae deletion strains, growth OD
smiles,measurement,setting,value
Fc1cccc(F)c1NC(=S)Nc1cc(C(F)(F)F)cc(C(F)(F)F)c1,normalized growth,"locus YAR019C, strain CDC15, hits give low values",0.979
same,normalized growth,"locus YBL105C, strain PKC1, hits give low values",0.979
same,normalized growth,"locus YBR135W, strain CKS1, hits give low values",0.981
same,normalized growth,"locus YBR136W, strain MEC1, hits give low values",0.982
same,normalized growth,"locus YBR160W, strain CDC28, hits give low values",0.982
same,normalized growth,"locus YDL017W, strain CDC7, hits give low values",0.992
same,normalized growth,"locus YDL028C, strain MPS1, hits give low values",0.975
same,normalized growth,"locus YDL101C, strain DUN1, hits give low values",0.991
same,normalized growth,"locus YDL108W, strain KIN28, hits give low values",0.984
same,normalized growth,"locus YDL132W, strain cdc53, hits give low values",0.979
same,normalized growth,"locus YDL214C, strain PRR2, hits give low values",0.907
same,normalized growth,"locus YDR052C, strain DBF4, hits give low values",0.987
same,normalized growth,"locus YDR054C, strain cdc34, hits give low values",0.978
same,normalized growth,"locus YDR226W, strain ADK1, hits give low values",0.986
same,normalized growth,"locus YDR477W, strain SNF1, hits give low values",0.948
same,normalized growth,"locus YER123W, strain YCK3, hits give low values",0.907
same,normalized growth,"locus YER133W, strain GLC7, hits give low values",0.933
same,normalized growth,"locus YFL009W, strain cdc4, hits give low values",0.976
same,normalized growth,"locus YFL029C, strain CAK1, hits give low values",0.976
same,normalized growth,"locus YFR003C, strain YPI1, hits give low values",0.981
same,normalized growth,"locus YFR019W, strain FAB1, hits give low values",0.98
same,normalized growth,"locus YFR028C, strain CDC14, hits give low values",0.977
same,normalized growth,"locus YGR040W, strain KSS1, hits give low values",0.954
same,normalized growth,"locus YGR052W, strain FMP48, hits give low values",0.933
same,normalized growth,"locus YGR092W, strain DBF2, hits give low values",0.967
same,normalized growth,"locus YHR030C, strain SLT2, hits give low values",0.981
same,normalized growth,"locus YHR079C, strain IRE1, hits give low values",0.85
same,normalized growth,"locus YHR082C, strain KSP1, hits give low values",1.01
same,normalized growth,"locus YHR205W, strain SCH9, hits give low values",0.87
same,normalized growth,"locus YIL147C, strain SLN1, hits give low values",0.981
same,normalized growth,"locus YJL095W, strain BCK1, hits give low values",0.862
same,normalized growth,"locus YJL128C, strain PBS2, hits give low values",0.919
same,normalized growth,"locus YJL157C, strain FAR1, hits give low values",0.923
same,normalized growth,"locus YJR016C, strain ILV3, hits give low values",0.979
same,normalized growth,"locus YJR066W, strain TOR1 (second series), hits give low values",0.931
same,normalized growth,"locus YJR066W, strain TOR1, hits give low values",1.06
same,normalized growth,"locus YKL048C, strain ELM1, hits give low values",0.934
same,normalized growth,"locus YKL067W, strain YNK1, hits give low values",0.931
same,normalized growth,"locus YKL101W, strain HSL1, hits give low values",0.91
same,normalized growth,"locus YKL193C, strain SDS22, hits give low values",0.977
same,normalized growth,"locus YKL203C, strain TOR2, hits give low values",1.02
same,normalized growth,"locus YLR113W, strain HOG1, hits give low values",0.742 (active)
same,normalized growth,"locus YLR133W, strain CKI1, hits give low values",0.948
same,normalized growth,"locus YLR403W, strain SFP1, hits give low values",0.974
same,normalized growth,"locus YML070W, strain DAK1, hits give low values",0.907
same,normalized growth,"locus YMR001C, strain CDC5, hits give low values",0.981
same,normalized growth,"locus YMR205C, strain PFK2 (second series), hits give low values",0.95
same,normalized growth,"locus YMR277W, strain FCP1, hits give low values",0.975
same,normalized growth,"locus YNL006W, strain LST8, hits give low values",0.977
same,normalized growth,"locus YNL020C, strain ARK1, hits give low values",0.932
same,normalized growth,"locus YNL161W, strain CBK1, hits give low values",0.98
same,normalized growth,"locus YNL183C, strain NPR1, hits give low values",0.98
same,normalized growth,"locus YNL207W, strain RIO2, hits give low values",0.985
same,normalized growth,"locus YNL222W, strain SSU72, hits give low values",0.979
same,normalized growth,"locus YNL307C, strain MCK1 (second series), hits give low values",0.918
same,normalized growth,"locus YOL078W, strain AVO1, hits give low values",0.977
same,normalized growth,"locus YOL136C, strain PFK27, hits give low values",0.928
same,normalized growth,"locus YOR061W, strain CKA2, hits give low values",0.953
same,normalized growth,"locus YOR119C, strain RIO1, hits give low values",0.997
same,normalized growth,"locus YOR231W, strain MKK1, hits give low values",0.91
same,normalized growth,"locus YOR329C, strain SCD5, hits give low values",0.986
same,normalized growth,"locus YPL031C, strain PHO85, hits give low values",0.942
same,normalized growth,"locus YPL153C, strain RAD53, hits give low values",0.939
same,normalized growth,"locus YPL204W, strain HRR25, hits give low values",0.936
same,normalized growth,"locus YPL209C, strain IPL1, hits give low values",0.991
same,normalized growth,"locus YPL256C, strain CLN2, hits give low values",0.829 (active)
same,normalized growth,"locus YPR025C, strain CCL1, hits give low values",0.982
same,normalized growth,"locus YPR106W, strain ISR1, hits give low values",0.981
same,normalized growth,"locus YPR111W, strain DBF20, hits give low values",0.972
same,normalized growth,"strain NNK1, hits give low values",0.974
same,normalized growth,"strain TSCII, hits give low values",0.98
